Assay results: PubChem BioAssay AID1778 (Sanford-Burnham Center for Chemical Genomics, 2009)
Hit rate of the full screen: of about 290,000 compounds, about 260 (0.09%) were called active. What follows is part of a selection rich in actives, with near analogues and random picks from the rest. Measured potencies and affinities stand elsewhere. Values without a mark were called inactive. Rule as the data show it: active = inhibition above about 50%; inactive = the rest.

Biological target: Kappa-type opioid receptor (Homo sapiens) (UniProt P41145)
Sequence (P41145 whole entry, looked up): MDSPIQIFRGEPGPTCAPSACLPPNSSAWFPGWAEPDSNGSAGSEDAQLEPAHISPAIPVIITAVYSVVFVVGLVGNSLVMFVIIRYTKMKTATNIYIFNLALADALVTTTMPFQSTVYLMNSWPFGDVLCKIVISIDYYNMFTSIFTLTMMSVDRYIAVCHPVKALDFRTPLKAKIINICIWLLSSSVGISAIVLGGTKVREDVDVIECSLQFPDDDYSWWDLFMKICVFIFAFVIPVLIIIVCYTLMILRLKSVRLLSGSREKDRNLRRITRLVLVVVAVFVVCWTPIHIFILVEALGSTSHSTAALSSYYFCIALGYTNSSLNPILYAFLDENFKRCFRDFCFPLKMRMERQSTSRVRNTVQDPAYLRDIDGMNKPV
Assay: kappa opioid receptor blockers – cell-based, luminescence, uHTS (AID 1778)
Conditions: KOR beta-arrestin recruitment, antagonist mode, active compounds read high; at 10 µM unless noted

Structure (SMILES) | inhibition
O=C(Nc1cccnc1)c1ccccc1Cl | 21.5% [at 20 µM]
Cc1ccc(Cc2cnc(N3C(=N)SC(C)C3=O)s2)cc1 (stereo unspecified) | 88.5% (active)
COc1ccc(C)cc1NC(=O)C(Sc1nnc(Nc2cc(C)ccc2OC)s1)c1ccccc1 (stereo unspecified) | -5.6%
CN(C)S(=O)(=O)c1cccc(N=C2SCCN2Cc2ccccc2)c1 | -13.6%
Oc1[nH]c2ccc(Br)cc2c1N=NC(=S)N1CCOCC1 | 49.6%
C/C(=N\NC(=O)c1ccccn1)C12CC3CC(CC(C3)C1)C2 | -17.6%
C/C(=N\NC(=O)c1ccccn1)c1ccc(Cl)cc1 | -13.1%
Cc1sc2nc(C3CC3)nc(N3CCN(C(=O)c4ccccc4F)CC3)c2c1C | 4.1%
O=S(=O)(O)c1cccc2c(N=Nc3ccc(O)c4ncccc34)cccc12 | -7.2%
COC(=O)CCC(=O)Nc1c(C)n(C)n(-c2ccccc2)c1=O | 22.3% [at 20 µM]
O=C(Nc1ccc(NC(=O)c2ccccc2Cl)nc1)c1ccco1 | -2%
COc1ccc(-n2nc3c(N)n[nH]c3cc2=O)cc1 | -30.3% [at 20 µM]
CCCn1c2ccccc2c2cnn(CC(=O)NCCN(C)C)c(=O)c21 | -19%
COc1ccc(C2=NN(C(=O)c3cccs3)C(c3ccccc3OC)C2)cc1OC (stereo unspecified) | 3.2%
COC(=O)CC(N)c1ccc(OC)c2ccccc12 (stereo unspecified) | 15.2%
COc1cccc(N2C(=O)CC(N3CCN(c4ccc([N+](=O)[O-])cc4)CC3)C2=O)c1 (stereo unspecified) | -48.1% [at 20 µM]
Cc1ccnc(NC(=O)CCC(=O)N(CC(=O)NC2CCCCC2)CC2CCCO2)c1 (stereo unspecified) | 11%
COc1cccc2sc(Nc3nc(-c4cc5ccccc5oc4=O)cs3)nc12 | -2.1%
CC(=O)O[C@@H]1[C@H]2[C@@H](C[C@@H](C)[C@@H]3C=CC(=O)[C@@]13C)OC(=O)[C@@H]2C | 23.9%
O=C(Nc1nccs1)c1cc(Cl)ccc1[N+](=O)[O-] | 8.6%
O=C(Nc1nnc(-c2cccs2)o1)c1cccc(C(F)(F)F)c1 | 100% (active)

Structure (SMILES) | inhibition
O=C(O)c1ccc(-c2ccccc2)[nH]c1=O | 5.6%
CCOC(=O)c1c(N)sc(C(O)(C(F)(F)F)C(F)(F)F)c1-c1ccc(F)cc1 | -27.6%
COc1ccc(OC)c(N2C(N)=C(C#N)C(c3ccc(OC)c(O)c3)C3=C2CC(C)(C)CC3=O)c1 (stereo unspecified) | 16.3%
COc1ccc(CS(=O)(=O)/C(Cl)=C(/Cl)C(=O)Nc2ccc(OC)nc2)cc1 | 40.1%
CCCCC(CC)C(=O)NCc1ccc(F)cc1 (stereo unspecified) | 8%
Cn1ccnc1Sc1ccccc1[N+](=O)[O-] | 6.9%
Cc1ccc2oc(Nc3nc(C)cc(C)n3)nc2c1 | 12.4%
Oc1csc(Cc2nc(-c3ccccc3F)cs2)n1 | -33.9%
O=C(Nc1ccc(C(F)(F)F)cc1)c1ccc2ncsc2c1 | -15.9%
O=C(Nc1nnc(SCc2ccc(F)cc2)s1)c1cnccn1 | -29.3% [at 20 µM]
CN1CCC(N(C)S(=O)(=O)c2ccc(F)cc2F)CC1 | -33.5%
O=C(/C=C/c1ccc([N+](=O)[O-])cc1)Oc1ccc(/C=N/NC(=O)c2ccncc2)cc1 | -27.5%
NC(=S)c1ncc(C(F)(F)F)cc1Cl | -11.8%
C=C1C(=O)O[C@@H]2C[C@@H](C)[C@@H]3C=CC(=O)[C@@]3(C)[C@@H](OC(C)=O)[C@H]12 | 26.1%
CCOc1ccc(NC(=O)c2ccc(NC(=S)NC3CCCCC3)cc2)cc1 | 5.4% [at 20 µM]
CCNC(=S)N=Nc1c(O)n(Cc2ccc(Cl)cc2)c2ccccc12 | -4.3%
CC(=O)NC(Cc1cc(C)ccc1C)C(=O)N1CCN(C(=O)c2ccc([N+](=O)[O-])cc2)CC1 (stereo unspecified) | -2.4%
Cc1ccc2cccc(NS(=O)(=O)c3ccccc3)c2n1 | 83.9% (active)
CCCOCn1cc(F)c(=O)[nH]c1=O | 20.7%
O=C(COc1ccccc1)N1CCN=C1SCc1ccc(F)cc1 | 2.9%
O=S(=O)(Nc1cccc2cccnc12)c1ccccc1 | 99.6% (active)

Structure (SMILES) | inhibition
Cc1ccc(C(=O)Nc2nnc(-c3ccco3)o2)cc1 | 14.7%
COc1ccc(NS(=O)(=O)c2cc(NC(=O)c3cccnc3Cl)ccc2N2CCCC2)cc1 | 37.4%
O=C(CN1C(=O)S/C(=C\c2ccc(F)cc2)C1=O)NCCCn1ccnc1 | 1.3%
O=C(Cn1cnc2c(cnn2-c2ccccc2)c1=O)N1CCCc2ccccc21 | -16.3%
CN(C)S(=O)(=O)c1ccc(C(=O)Nc2nnc(-c3cccs3)o2)cc1 | -13%
COc1ccc(C(=O)/C=C/C(=O)N(CC(=O)NC2CCCCC2)Cc2ccccc2OC)c(O)c1 | 56.3% (active)
CC(=O)Nc1cccc(NC(=O)COc2nncc3ccccc23)c1 | 13.2%
Cc1csc(NC(=O)Nc2cccc(Cl)c2)n1 | -9.6%
CCOC(=O)N1CCN(C(=O)Nc2sc3nc4n(c(=O)c3c2C)CCC(C)CC4)CC1 (stereo unspecified) | -7.4%
O=C(CSc1nnc2c(Cl)cc(C(F)(F)F)cn12)N(Cc1ccccc1)Cc1ccccc1 | 1%
CC(NCCC(c1ccccc1)c1ccccc1)c1ccccc1 (stereo unspecified) | -18.9%
Oc1[nH]c(N=C2N=c3ccccc3=N2)c2ccccc12 | 59.4% (active)
C/C(=N\Nc1nc2ccccc2[nH]1)c1ccc(C)o1 | 33.8%
Cc1ccc(CN(C(=O)Cn2nnc3ccccc32)C(C(=O)NCc2ccco2)c2cccs2)cc1 (stereo unspecified) | 17.9%
Cc1cc(N)nc2nc(C(F)(F)F)nn12 | -5.6%
Cc1ccc(C(=O)N[C@@H](C)CN2C3=NC[C@H](C(C)C)N3C[C@H]2Cc2ccc(O)cc2)cc1Br | 19.2%
COc1ccc(C(=O)/C=C/C(=O)N(Cc2ccc(F)cc2)C(C(=O)NC2CCCCC2)c2ccncc2)c(O)c1 (stereo unspecified) | 6.8%
C/C(=N\NC(=O)C(c1ccccc1)c1ccccc1)c1ccc(O)cc1 | -26.8% [at 20 µM]
COc1ccc(OC)c(-n2c(SCC(C)=O)nnc2-c2cccc(S(=O)(=O)N(C)C)c2)c1 | 21.3%
